Compound activity deposited in PubChem BioAssay by National Center for Advancing Translational Sciences (NCATS).
Pf growth 96h – P. falciparum growth inhibition at 96 hours. P. falciparum luciferase reporter growth, 96 h. Potency, µM (titrated, usually from 28.7 µM), actives largely listed as inhibitors. 6.9% of 320,000 active. AID 504834
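Readout is luminescence from an integrated firefly luciferase in P. falciparum. Red cells, 2% hematocrit and 0.05% parasitemia final, were cultured with compound through two parasite generations (96 hours) at 37 C, 5% CO2.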
Pf growth 48h – inhibits P. falciparum growth in the first generation, 48 h; Potency, µM (highest dose often 28.7 µM), actives largely listed as inhibitors; AID 504832; 5.9% of 310,000 active; P. falciparum luciferase growth in erythrocytes, 48 h
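Compounds are pin-transferred into medium, infected erythrocytes (2% hematocrit, 0.1% parasitemia final) are added, and plates sit one parasite generation at 37 C in 5% CO2. Detection reagent is then added and luminescence measured.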
CHX counter – counter-screen hit for Shiga toxin inhibitors, cycloheximide; cell reporter, cycloheximide protein synthesis inhibition counterscreen; max response, %; 12% of 300,000 active; in the data active = max response mostly above about 13%, no sharp cut-off; inactive = mostly below about 14%; also: read at 38.3 µM for the half of the compounds with a filed dose
SARS PLpro yeast – inhibitors of SARS-CoV papain-like protease in yeast; S. cerevisiae expressing SARS-CoV PLpro, growth rescue; Potency, µM (titrated, usually from 32.9 µM), hits mostly activators; 0.19% of 330,000 active; calls by dose curve; also: nearly all actives have a fitted effect of over 55% in size
Shiga inhibitor – inhibitors of Shiga toxin in Vero cells | Vero cells, Shiga toxin protein synthesis inhibition reporter | inhibition, % at 38.7 µM | 9.2% of 290,000 active | AID 2315; in the data active = inhibition mostly above about 28%, no sharp cut-off; inactive = mostly below about 43%
NS1 inh – blocks influenza NS1 protein function. Potency, µM (titrated, usually from 46.1 µM). 0.4% of 270,000 active; calls by dose curve; also: actives are rising curves; nearly all actives have a fitted effect of over 50% in size
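Read-out: OD600 growth recovery of NS1-expressing budding yeast. Cells grown overnight at 30C in -URA glucose medium, washed, resuspended and diluted 1:100 in 2% galactose assay medium, pH 6.0. Same strain lacking NS1 served as positive control.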
Hits are given with their value; 0 = inactive; ? = inconclusive; - = not tested or not shown; + = active, no number. Most compounds without a hit are left out; they make up all but 21% or so of the library. Unless noted, calls follow the shape of the dose curve; as a rule, active = well fitted inhibition curve with a large enough effect; inconclusive = small, poorly fitted or top-dose-only effect, or another doubt; inactive = no such curve, though single readings can be large or run the other way.

SMILES	Pf growth 96h	Pf growth 48h	CHX counter	SARS PLpro yeast	Shiga inhibitor	NS1 inh
O=C(c1cc(-c2ccc(Cl)cc2)on1)N1CCCCCC1	0	0	26.8	0	109.4	0
COc1ccc(-c2nc3ccccc3c(=O)n2CCOc2c(C)cccc2C)cc1	0	12µM	0	0	0	0
CCC(Oc1ccccc1)C(=O)Nc1cc(Cl)ccc1-n1cncn1 (configuration not stated)	11.7µM	4.15µM	-	0	-	-
COc1ccc(CNC(=O)C2CCN(S(=O)(=O)c3cccc4nsnc34)CC2)cc1	0	0	0	?	0	0
CC(C)C(=O)NNC(=O)CSc1nc(C2CCCCC2)nc2ccccc12	1.47µM	0	0	0	0	0
Cn1c(CCN2CCOCC2)nc2cc(NC(=O)COc3ccccc3)ccc21	0	0	0	0	0	0
O=C(c1ccc2c(=O)n(Cc3ccccc3Cl)c(=S)[nH]c2c1)N1CCOCC1	?	?	0	0	0	0
Cc1ccccc1NC(=S)NCc1ccc2[nH]c3c(c2c1)CCCC3	?	0	0	0	0	?
O=C(COc1ccc(Cl)cc1)N1CCN(C(=O)c2cccs2)CC1	0	0	0	0	0	0
CCOC(=O)c1c(C)[nH]c(C(=O)OCc2csc(CC(=O)Nc3ccccc3C)n2)c1C	12µM	9.3µM	-	0	-	-
CC(C)N1C(=O)CCC1C(=O)NCc1ccc(F)cc1Cl (configuration not stated)	0	0	0	0	0	0
COc1ccc(/C=C/C(=O)Nc2ccccc2C(=O)O)cc1OC	?	0	0	0	0	?
Cc1ccc2c(c1)N[C@H](c1ccc(C(=O)O)cc1)c1cccn1-2	-	-	-	-	-	0
CC(=O)OCCNC(=O)c1cc2ccccc2oc1=O	1.7µM	0	0	0	0	0
N#Cc1ccc(OC(=O)c2ccc(N=C(N)N)cc2)cc1	-	-	-	-	-	0
Cc1cccc(Nc2nc(NCC3CCCO3)nc(N)c2[N+](=O)[O-])c1 (configuration not stated)	?	0	0	0	0	0
Cc1cc2[nH]c(=O)c(=O)[nH]c2cc1S(=O)(=O)N1CCN(c2cccc(C)c2C)CC1	4.65µM	?	0	0	0	0
C[N+]1(C)CCC[C@@H](OC(=O)C(O)(c2ccccc2)c2ccccc2)C1	0	0	-	-	-	-
COc1cc(OC)cc(N2CCN(S(=O)(=O)c3ccc(-n4cnnn4)cc3)CC2)c1	?	0	0	0	0	0
C=C1CCN(C(C)C(=O)OCc2cccc(C)c2)S(=O)(=O)c2ccccc21 (configuration not stated)	-	-	0	-	0	-
COc1ccc(-c2cn3nc(SCC(=O)NC4CCCCC4)ccc3n2)cc1	?	0	50	0	95	0
Cc1c(C(=O)NCC2CCCO2)cccc1[N+](=O)[O-] (configuration not stated)	0	0	0	0	0	0
O=C(c1ccc(OC2CCN(C/C=C/c3ccccc3)CC2)cc1)N1CCCC1	10µM	2.9µM	0	0	0	0
CCN(C(=O)c1c(C)cc(=O)oc1C)c1ccc2c(c1)OCO2	0	0	0	0	0	0
O=C(C1CCCN(CCCc2ccccc2)C1)N1CCCCCC1 (configuration not stated)	0	0	0	0	0	0
SMILES	Pf growth 96h	Pf growth 48h	CHX counter	SARS PLpro yeast	Shiga inhibitor	NS1 inh
O=C(Cc1ccc(-n2c(=O)[nH]c3ccsc3c2=O)cc1)N1CCN(c2ccc(Cl)cc2)CC1	?	0	0	0	0	0
Cc1c(O)ccc2c(-c3ccccc3)cc(=O)oc12	0	?	0	0	0	0
O=C(CSc1ccc2ccccc2n1)N/N=C/c1ccc(O)cc1	?	0	11	0	0	0
CCCCOP(=O)(OCCCC)C1(NS(=O)(=O)c2ccccc2)C=CC(=O)c2ccccc21 (configuration not stated)	?	10.4µM	0	0	0	0
COC(=O)c1cc(NC(=O)CN(c2ccccc2OC)S(=O)(=O)c2ccccc2)ccc1Cl	0	10µM	0	0	0	0
CCc1ccc2[nH]c(=O)c(C3C(C#N)=C(N)Oc4c3ccc3cccnc43)cc2c1 (configuration not stated)	?	?	0	?	0	0
Cc1ccc(NC(=O)c2ccc(-n3cncn3)c([N+](=O)[O-])c2)cc1F	?	?	-	0	-	-
Cc1c(Cl)cccc1NC(=O)c1cc(C2CC2)on1	0	-	35.3	0	101.7	0
Cc1ccc(C)c(NS(=O)(=O)c2ccc3c(c2)NC(=O)CCS3)c1	9.3µM	0	0	0	0	0
COc1ccc(-c2cnn3c4c(c(C)nc23)CCN4C(C)C)cc1OC	0	0	26.8	0	47.0	0
CCCn1nnc(NC(=O)c2cccc(OCC(C)C)c2)n1	0	0	39	0	71	0
Cc1ccccc1C(=O)Nc1ccc(N2CCOCC2)nc1	0	0	30	0	58	0
